# Data from PubChem BioAssay AID1159506 (National Center for Advancing Translational Sciences (NCATS), 2015).
# Over roughly 59,000 sequences, the read-out has its median near -0.00055; the lowest 2% begin near -2. Shown is part of a subset that was picked to be rich in the lowest values.
# Assay: Identification of proteins required for the processing of the EWS-FLI1 nascent transcript;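 also: robust z of luciferase light less the median z of siRNAs with the same seed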
# Details: TC32 Ewing sarcoma NR0B1-luc vs CMV-luc (EWS-FLI1 target promoter against control promoter), 48 h; screened at 20 nM (by protocol)
# Method in brief: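 Genome-wide siRNA screen (Ambion v4.1, three siRNAs per gene, 20 nM final, RNAiMax) in Ewing sarcoma TC32 cells carrying NR0B1-promoter or CMV-promoter luciferase; OneGlo luciferase read 48 h post-transfection. Data normalized, z-score-MAD transformed and seed-adjusted.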
row,Sequence,seed-corrected z-score
1,UAACCUAUCAUAUUGGUAG against DDX17,0.216
2,UUUGUAGAGAAGUUUCACC against ZNF517,0.211
3,UACAGUGCAGGAUCUUCUC against NBL1,-0.461
4,AAAUGGUCCAGAAUCCAGC against FOXN2,0.634
5,UUACAAAGAAGCACGUUCA against HOXB8,0.191
6,AUUGCAGUCACGAUGAUGG against OR52I2,-1.16
7,UUUCCGUACAUGAAGCAGC against AGBL5,-0.0403
8,UUUCCUCUAGGAAGCAUCU against TRIM17,0.172
9,UCGCUGAUGAGGAUCUUCC against KCNA10,-0.144
10,UUUAUAUUCAAUGGGCUUC against FAM45A,-0.523
11,UGGAGUUCUUAUAAAAUGC against C15orf43,-0.277
12,ACAUAUACUGGUAACACUG against SH3GLB1,-0.404
13,UUUUGUGCCUGUGCCCUUG against SBK1,-0.47
14,AUAUGUGCAGUCUUCUCCC against LINC00200,-0.44
15,AGAAAAUCUAUCUUCCUCU against PFDN5,-0.0703
16,UGAUAUUUUGGUGCGUUGU against FBXO45,0.68
17,UGCAUUUGAAGACUCACUC against HMG20A,0.87
18,UUUAAGGCAUCAUCUAGAC against DHFR,-0.615
19,UACUGCUAGAUUGAGAUCC against KDM5D,-2.31
20,AAACUCUUUAGGAAAGAUG against POLR2D,-0.98
21,UCUGCACUUGUCAAUAUCC against MED10,-0.53
22,UAUACGUAAUGAAAGUUUC against SNX7,0.211

row,Sequence,seed-corrected z-score
1,UAUAUCAUUAAGCAAUGCC against SF3B1,-3.22
2,UAGGAAAUCAUCUCCCUCC against TMEM169,-3.9
3,UAAUGUAGAACAUUUUGAC against LECT2,0.659
4,UGAGAGUUCAUAGCGUAUC against RCE1,-0.494
5,UUCAUACUGAAGAUUUUCC against ZNF157,-0.0023
6,AUAGGAAGAACUCUGUUUG against SCHIP1,-2.03
7,AUCGAUCUAGUUUAAUUCC against DGKE,-0.537
8,UCAGGUAGCAGGGUAUUGG against LTA4H,-0.0663
9,UUCACCAUAAACACGAUCC against DPM1,0.428
10,AUGGGAGUCACAACAGUGU against OR10A5,-9.99
11,UACGGUUCUUCCUGGUUGG against C1QA,1.29
12,AUCCAGAUUAGUUUCCCUC against VIM,-2.52
13,UUACUAGAAUCCUCAAUUG against OXR1,-0.746
14,UCUGGAUCUGGUUUGCUGC against ZBTB3,-1.18
15,UGAAGUUACAUUCAGUUCU against ZFAND3,0.106
16,ACUGAGCUCAUUCUUGUCC against HSF1,-0.661
17,UUUGUGCUUAACUGGCUGG against RPL12,-2.56
18,ACAGUUGCAACUUCCAUGC against KCND2,-2.77
19,AUAGAGCCCAUUAUGCUUU against PSG11,-1.42
20,AUAAUAUGAUUCCUAAUCC against FAM188A,0.685
21,UAGACGAUAAGACUCUUUC against NCOA7,-0.339
22,UUAGGGAUGACGUGGGUGC against GRIN1,-2.06

row,Sequence,seed-corrected z-score
1,UAGUCAACGUUGGACACGG against PRR22,0.319
2,AGAUCAAUUAGUAAUCCUC against CHM,-0.298
3,UAUUGAAGGACUCCUGAUC against RAB1A,0.0899
4,UACUGUCCCAAUGGUCAGC against EZH2,-2.1
5,UUUUUGGUCACCGGUUGCC against GRK5,-0.48
6,UCGUCUAAAAUGACUAACG against SACS,0.485
7,UACCAGAUGUCUUUUGUGC against IL33,0.0107
8,AAACGGAGUCGUAGGAUCC against BMP15,-0.603
9,UCCCGGUACAUGUUGUGGG against RPL18A,-2.34
10,AUCAAUGACAUAAUCGCUG against SHANK3,-0.601
11,UGAUGUACUGUGGAAGGUC against MAST3,-1.59
12,UAUCUUCACUGGGUUCAUG against IRF6,2.07
13,UAGUGCACCACGCAGGUCU against FKBP1A,0.92
14,UGGGUUGUAGAGAUCUACC against AKAP4,0.156
15,UAUGUAGUUAAGACCAUUC against IRS1,0.431
16,AAACGUACAUGAUGGGAGC against GPR155,-0.807
17,UUACUGCUGAAUACAGACU against HRASLS,-2.09
18,UUGUUUAUGAGCAAGGUGG against RPL41,-0.22
19,UGUCCAAUUAGGGACCAGC against SLF2,-0.225
20,UUCGGUUCAAGUUUAGCAG against TM9SF2,-0.205
21,UGACUCAAAACUACCAUCC against CCNA2,-0.751
22,UUGUGAACUGAUUACACUG against CCDC66,0.423

row,Sequence,seed-corrected z-score
1,ACACCAGUGAUUACUGUGC against FLJ44635,-0.245
2,UGCAUUCCGGCUGUGAUCG against LINC00152,-0.804
3,UGACUAUUAAGAUAUGAAG against ZNF121,-2.14
4,UGCUCGAAAACAACCUUCU against TPI1,0.853
5,UGGUUGUUUAAGUCGACUG against USP33,-2.43
6,UGCUAUAGCACCAACAGCC against CLCN5,-2.8
7,UAACUCAUCAACUUUAUCG against CHMP4B,-0.576
8,UUCUUCUACAGGCUUGAGG against SMNDC1,-0.35
9,AUGUCCUUAAAUUCACUCU against GJB2,-2.43
10,UAGACUGUCACGUUGUAUG against SEZ6L,0.278
11,UCAGGUUCAGCAGGAAGUG against ADAMTS10,-0.537
12,UCAGUAAUCAGCUUGAAUU against RPS3A,2.45
13,AUGAUGUUCCUUGAAGUUC against DHRS2,-0.594
14,UAAGCACACAUUUACUUGG against HIST1H2BG,0.782
15,UCCGUUUUCCACGUAGUGC against FRMD1,-0.836
16,UACAUUGUAGCAGAUGUUG against ACSS2,-0.36
17,UGUUAAACUGCUAAGGAUG against RPRD2,-0.294
18,UGCUGUUCAAGCGAAUGCC against DRG1,0.745
19,UCCGUUUCCACAUAUCUAC against SUPT20H,-0.175
